Here are results for 40 compounds from the supplement of paper PMC12339681.

Counter-ions that a name gives are not always drawn.

The test system of the assay is PBMC-derived induced microglia-like cells (piMGLC). The assay can be described thus: synaptosome phagocytic index relative to DMSO control (fraction of DMSO); higher = more phagocytosis. The conditions noted are these: concentration: 10 uM (2 uM for compounds listed in Table S2); pretreatment time: 24 h; assay time: 3 h. On the procedure:
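PBMC-derived induced microglia-like cells (piMGLCs) in 96-well plates were pretreated for 24 h with CNS-penetrant library compounds (MedChemExpress HY-L028), mostly at 10 uM; Table S2 lists 9 compounds at 2 uM. pHrodo-Red-labelled human iPSC-neuron synaptosomes (3 ug/well) were then added for 3 h, and cells were fixed and imaged by confocal microscopy. Phagocytic index (synaptosome area / cell count, CellProfiler) is a mean over 3 replicate wells on different plates, normalized to the DMSO control. Compounds leaving <10% of DMSO cell count were marked toxic and given no value.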
`CC(C)n1c(=O)n(C)c2cnc3cc(F)c(-c4ccc(OCCCN5CCCCC5)nc4)cc3c21`: the synaptosome phagocytic index came to 0.706.

Regarding `Cc1nc2n(c(=O)c1CCN1CCC(c3noc4cc(F)ccc34)CC1)CCCC2O` (stereo not given) [Paliperidone], the synaptosome phagocytic index came out at 0.852.

On to `CN[C@@H]1[C@H](O[C@H]2[C@H](O[C@H]3[C@H](O)[C@@H](O)[C@H](N=C(N)N)[C@@H](O)[C@@H]3N=C(N)N)O[C@@H](C)[C@]2(O)C=O)O[C@@H](CO)[C@H](O)[C@H]1O` [Streptomycin_(sulfate)], for which the synaptosome phagocytic index was found to be 0.697.

Turning to `S=c1nc[nH]c2nc[nH]c12` [6-Mercaptopurine], the synaptosome phagocytic index was 0.669.

`CC(C)(C)C(=O)NCCCC(=O)O` [Pivagabine]: the synaptosome phagocytic index was 0.829.

Consider `NC(=O)NO` [Hydroxyurea], for which the synaptosome phagocytic index stood at 0.555.

`O=C1NC(c2ccccc2)(c2ccccc2)C(=O)N1COP(=O)(O)O` [Fosphenytoin_(disodium)]: the synaptosome phagocytic index was 0.487.

Turning to `CCC(=N\O)/C(C)=C/c1ccc(F)cc1`, the synaptosome phagocytic index came out at 0.93.

With `O=C(Oc1ccccc1C(=O)O)c1ccccc1O` [Salsalate], the synaptosome phagocytic index was found to be 0.409.

Consider `CCNc1nc(Nc2cc(F)c(C(=O)N3CCOCC3)cc2OC)ncc1C(F)(F)F` [GNE-7915_(tosylate)], for which the synaptosome phagocytic index was found to be 0.359.

`CCN(CC)C(=S)SSC(=S)N(CC)CC` [Disulfiram]: the synaptosome phagocytic index worked out at 0.784.

`O=C(O)c1ccccc1O` [Salicylic_acid]: the synaptosome phagocytic index turned out to be 0.557.

Take `Cn1cc(-c2ccncc2)c(-c2ccc(OCc3ccc4ccccc4n3)cc2)n1` [Mardepodect_(hydrochloride)]: the synaptosome phagocytic index amounted to 0.503.

As for `CC#Cc1cncc(-c2ccc3c(c2)[C@@]2(N=C(C)C(N)=N2)[C@]2(CC[C@H](OC)CC2)C3)c1` [Lanabecestat], the synaptosome phagocytic index was 1.03.

As for `CN(C)CCc1c[nH]c2ccc(Cn3cncn3)cc12` [Rizatriptan_(benzoate)], the synaptosome phagocytic index amounted to 1.11.

For the compound `CN1CCN(C2=Nc3ccccc3Nc3ccccc32)CC1` [Deschloroclozapine], the synaptosome phagocytic index is 0.876.

For `C[N+](C)(C)CCO.[Cl-]` [Choline_(chloride)], the synaptosome phagocytic index came out at 0.799.

Consider `CO[C@H]1C[C@@H]2CC[C@@H](C)[C@@](O)(O2)C(=O)C(=O)N2CCCC[C@H]2C(=O)O[C@H]([C@H](C)C[C@@H]2CC[C@@H](OCCO)[C@H](OC)C2)CC(=O)[C@H](C)/C=C(\C)[C@@H](O)[C@@H](OC)C(=O)[C@H](C)C[C@H](C)/C=C/C=C/C=C/1C` [Everolimus], for which the synaptosome phagocytic index came out at 0.223.

Regarding `CCc1nc(N)nc(N)c1-c1ccc(Cl)cc1` [Pyrimethamine], the synaptosome phagocytic index was found to be 1.01.

Take `CCCCC1C(=O)N(c2ccccc2)N(c2ccccc2)C1=O` [Phenylbutazone]: the synaptosome phagocytic index stood at 0.797.

With `Cc1nc(Nc2ncc(C(=O)Nc3c(C)cccc3Cl)s2)cc(N2CCN(CCO)CC2)n1` [Dasatinib], the synaptosome phagocytic index amounted to 0.243.

As to `Cc1cccc(C)c1OCC(=O)N[C@@H](Cc1ccccc1)[C@@H](O)C[C@H](Cc1ccccc1)NC(=O)[C@H](C(C)C)N1CCCNC1=O` [Lopinavir], the synaptosome phagocytic index was 0.253.

On to `O=C(NCc1ccc(F)cc1)N1CCN2C(=O)OC(c3ccccc3)(c3ccccc3)C2C1` (stereo not given), for which the synaptosome phagocytic index came out at 0.552.

`Cn1cc(-c2ccncc2)c(-c2ccc(OCc3ccc4ccccc4n3)cc2)n1` [Mardepodect]: the synaptosome phagocytic index was 0.723.

In the case of `Fc1ccc(-c2ccc3c(c2)[nH]c2ccncc23)cn1`, the synaptosome phagocytic index amounted to 0.711.

Turning to `Cc1ccc(-c2ncn(-c3ccc(Nc4nccc(-c5cccc(N6CCOCC6)c5)n4)cc3)n2)cn1`, the synaptosome phagocytic index was 0.167.

For the compound `NC(=O)c1ccc(OCCCN2CC3CCCC3C2)cc1` (stereo not given), the synaptosome phagocytic index was found to be 0.933.

Turning to `O=C1N=C(O)NC1(c1ccccc1)c1ccccc1` [Phenytoin_(sodium)], the synaptosome phagocytic index came out at 0.725.

As for `CS(=O)(=O)c1ccc(C(=O)Nc2ccc(Cl)c(-c3ccccn3)c2)c(Cl)c1` [Vismodegib], the synaptosome phagocytic index amounted to 0.948.

Consider `COc1cc2ncnc(Nc3ccc(F)c(Cl)c3)c2cc1OCCCN1CCOCC1` [Gefitinib], for which the synaptosome phagocytic index was determined as 1.24.

With `Cc1cc(C)cc(OCC2CNC(=O)O2)c1` (stereo not given) [Metaxalone], the synaptosome phagocytic index is 0.757.

Take `Oc1c(I)cc(Cl)c2cccnc12` [Clioquinol]: the synaptosome phagocytic index is 0.393.

In the case of `COC(=O)/C=C/c1ccc(O)c(OC)c1` [Ferulic_acid_methyl_ester], the synaptosome phagocytic index is 0.783.

For the compound `C[C@@H]1CN(c2cccnc2F)C(=O)c2cc(COc3ccc(Cl)cn3)nn21`, the synaptosome phagocytic index came out at 1.13.

With `CC(C)Nc1cccnc1N1CCN(C(=O)c2cc3cc(NS(C)(=O)=O)ccc3[nH]2)CC1` [Delavirdine_(mesylate)], the synaptosome phagocytic index is 0.749.

On to `COc1ccc2[nH]cc(CCNC(C)=O)c2c1` [Melatonin], for which the synaptosome phagocytic index turned out to be 0.577.

With `CC(C)(C)c1cnc(CSc2cnc(NC(=O)C3CCNCC3)s2)o1`, the synaptosome phagocytic index was found to be 0.572.

Regarding `N#Cc1ccc(COC[C@H]2O[C@@H](n3c(NCc4ccc(Cl)c(Cl)c4)nc4c(N)ncnc43)[C@H](O)[C@@H]2O)cc1`, the synaptosome phagocytic index was 0.479.

Take `COc1c(N2CCNC(C)C2)c(F)cc2c(=O)c(C(=O)O)cn(C3CC3)c12` (stereo not given) [Gatifloxacin]: the synaptosome phagocytic index was 0.702.

As for `Cc1ccc(NC(=O)c2ccc(CN3CCN(C)CC3)cc2)cc1Nc1nccc(-c2cccnc2)n1` [Imatinib_(Mesylate)], the synaptosome phagocytic index worked out at 0.52.
